Screens (PubChem)
CRE-bla Fsk: modulators of forskolin-stimulated CRE signaling in CHO cells; CHO CRE-bla reporter (cAMP response element driving beta-lactamase), forskolin EC10, beta-lactamase ratio; Potency, µM (highest dose often 38.2 µM), for the others: top-dose activity change, negative = inhibition, hits mostly activators; actives 2.5% (n = 71,000); active = well fitted activation curve with a large enough effect in the signal ratio, with a control signal flat, not every such curve was filed as active; inconclusive = small, poorly fitted or top-dose-only effect, or effect the other way, or a change in a side signal; the % refers to the signal ratio; note: % of control where 0% means no effect
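Modulation of forskolin signalling: compounds in titration series added with EC10 NKH 477 to CHO cells carrying a CRE-driven beta-lactamase reporter, 3 h, 37C. CCF4 FRET ratio (460/530 nm, ex 405 nm) gives %activity and AC50.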
ERK AVP block: blocks ERK signaling stimulated by vasopressin; Potency, µM (highest dose often 57.5 µM), for inactives: top-dose activity, negative = inhibition, actives largely listed as inhibitors; AID 995; HEK293-V1b, vasopressin-stimulated pERK AlphaScreen; actives 0.99% (n = 72,000); note: % is set by controls: 0 for no effect and ±100 for the full control effect; nearly all actives have a fitted effect of over 55% in size
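HEK293 cells stably expressing V1b receptor, seeded overnight in 1% FBS, were treated with compounds for 30 min at 37C, then stimulated 5 min with 25 nM vasopressin; phospho-ERK read by AlphaScreen SureFire after lysis.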
HEK293 cAMP cs: raises cAMP in parental HEK293 cells, TSHR agonist counter-screen; parental HEK293 CNG cAMP sensor, membrane potential fluorescence; Potency, µM (highest dose often 57.1 µM), without a hit: at the top dose activation, most hits filed as activators; actives 2.5% (n = 73,000); AID 938; note: % of control where 0% means no effect; nearly all actives have a fitted effect of over 55% in size
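Counterscreen for endogenous-receptor signalling: CNG-channel HEK 293 cells report cAMP rise by membrane depolarization. After 60 min dye equilibration with 100 uM RO 20-1724, compounds incubated 30 min before bottom-read fluorescence at 590 nm.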
TSHR agonist: agonists of human thyroid stimulating hormone receptor. HEK293-CNG-TSHR cells (CNG channel as cAMP sensor), membrane potential dye, cAMP. Potency, µM (series often up to 57.1 µM), inactives show at the top dose activation, usual class: activators. actives 0.48% (n = 73,000). AID 926; active = well fitted activation curve with a large enough effect in the main read-out, with a control signal flat, not every such curve was filed as active; inconclusive = small, poorly fitted or top-dose-only effect, or a change in a side signal; inactive = no such curve, though single readings can be large or run the other way; % of control where 0% means no effect;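 note: the control signal comes from parental cells without the receptor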
Target sequence (P16473 whole entry, looked up): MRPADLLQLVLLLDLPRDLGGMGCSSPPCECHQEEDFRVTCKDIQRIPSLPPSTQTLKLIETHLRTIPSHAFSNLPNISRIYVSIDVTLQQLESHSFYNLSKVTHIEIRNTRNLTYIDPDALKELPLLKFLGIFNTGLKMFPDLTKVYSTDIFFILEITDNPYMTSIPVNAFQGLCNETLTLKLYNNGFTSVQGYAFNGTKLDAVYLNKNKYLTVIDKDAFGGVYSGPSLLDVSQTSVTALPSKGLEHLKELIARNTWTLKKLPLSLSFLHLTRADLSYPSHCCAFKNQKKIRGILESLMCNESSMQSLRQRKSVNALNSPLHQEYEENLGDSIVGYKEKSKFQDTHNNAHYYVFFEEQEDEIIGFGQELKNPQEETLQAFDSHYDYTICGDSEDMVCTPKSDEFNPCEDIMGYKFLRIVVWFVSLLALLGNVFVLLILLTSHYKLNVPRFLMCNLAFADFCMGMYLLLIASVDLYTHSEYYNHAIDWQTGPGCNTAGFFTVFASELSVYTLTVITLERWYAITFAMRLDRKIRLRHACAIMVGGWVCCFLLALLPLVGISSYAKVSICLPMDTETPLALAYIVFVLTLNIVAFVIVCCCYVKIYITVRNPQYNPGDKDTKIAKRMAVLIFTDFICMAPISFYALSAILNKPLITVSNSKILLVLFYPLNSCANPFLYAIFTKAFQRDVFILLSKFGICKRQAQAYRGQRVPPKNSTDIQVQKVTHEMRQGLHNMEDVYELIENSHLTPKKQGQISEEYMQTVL
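HEK 293 cells stably expressing TSHR and a modified CNG channel, with CNG-only parental cells as counterscreen, were preloaded 60 min at room temperature with membrane potential dye containing 100 uM RO 20-1724. Compound exposure was 30 min, and depolarization was read as fluorescence at 590 nm.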
* = called active by the depositor; ? = inconclusive; . = no result shown; ! = a repeat was not active; [ ] = remark or other dose. Rows were chosen to be rich in hits. Some 6% of all compounds tested hit in one or more screens of this group. Unless noted, calls come from the whole dose curve; as a rule, active = well fitted curve in the direction sought with a large enough effect; inconclusive = small, poorly fitted or top-dose-only effect, or another doubt; inactive = no such curve, though single readings can be large; an effect the other way counts as inactive or inconclusive. Potency is the fitted concentration of half-maximal effect.

SMILES | CRE-bla Fsk | ERK AVP block | HEK293 cAMP cs | TSHR agonist
CC/C(=C(\c1ccccc1)c1ccc(OCCN(C)C)cc1)c1ccc(O)cc1 | ? | 29% | 24% | 18%
CCOC(=O)C1=C(C)NC(C)=C(C(=O)OCC)C1c1ccc(OC)cc1 | 18% | -17% | 4% | 23%
Fc1ccc2nc3[nH]c4ccccc4c3nc2c1 | 7.9µM* | ? | 6% | 4%
CCOC(=O)c1ccc(NC(=O)CSc2nc3c(c(=O)n2C)SC(C)C3)cc1 (centres undefined) | 5% | . | 20µM* | ?
CC(C)C(=O)Nc1ccc(NC(=O)c2cc3ccccc3o2)cc1 | -4% | -9% | 7% | 5%
COc1cccc(/C=C/C2=CC3(C)CC2(C)C(c2cccc(OC)c2)CC3=O)c1 (centres undefined) | . | -21%[11.5 µM] | 11%[11.4 µM] | 3%[11.4 µM]
CC(C)(C)c1ccc(S(=O)(=O)/C=C\C#N)cc1 | ? | 32µM* | 25µM*! | ?
CCCOc1ccc2ccccc2c1/C=N/n1c(C)nnc1-n1nc(C)cc1C | ? | -14% | 4µM* | ?
CN(C)c1nc(NCc2ccccc2)nc(Oc2ccc(=O)[nH]n2)n1 | 6% | 18% | 12% | 20µM*
CCCOc1ccccc1Cn1c(=O)oc2ccc(C)cc21 | 1% | 73% | 13µM* | ?
Cc1cc(N2CCN(C(=O)c3ccco3)CC2)nc(-c2ccccc2)n1 | 1% | -15% | 3% | 1%
COc1cc2c(cc1OC)-c1cc(OCCN3CCOCC3)nc(=O)n1CC2 | 7.9µM* | ? | -10% | 12%
Cc1nc(SCn2nnc3ccccc3c2=O)nc(C)c1C | 13µM* | -14% | 27% | 7%
CC1Cc2ccccc2N1S(=O)(=O)c1cccc2nsnc12 (centres undefined) | ? | 16µM* | ? | ?
Cc1ccccc1N=C(N)Nc1ccccc1C | -24% | -18% | 16µM* | ?
CC1(C)C(=O)C2C[C@]3(O)C4=CC(=O)OC(c5ccoc5)[C@]4(C)CCC3[C@](C)(C2=O)C1CC(=O)O (some centres undefined) | . | -15% | . | .
Cc1cc(C(=O)OCn2nnc3ccccc3c2=O)c(C)n1-c1ccccc1 | 4µM* | ? | 19% | 12%
Nc1nc(/C(=C/CC(=O)O)C(=O)NC2C(=O)N3C(C(=O)O)=CCSC23)cs1 (centres undefined) | . | 23% | . | .
CCCOc1ccc(Cn2c(=O)oc3ccc(C)cc32)cc1OC | 26% | 7% | ? | ?
Cc1ccccc1C(=O)OCn1nnc2ccccc2c1=O | 13µM* | . | ? | ?
O=C(Nc1ccc(Cl)cc1C(=O)Nc1ccccn1)c1ccco1 | ? | -22% | 49% | .
O=C(O)CCc1ccc(-c2ccc(Br)cc2)o1 | ? | -8% | 4µM* | ?
CCOC(=O)N1CCC(N2Cc3cccc(C(=O)NCc4ccc(OC)cc4)c3C2=O)CC1 | ? | 38% | 2% | 8%
COCCn1c(=O)c(-c2ccc(OC)cc2)nc2cnc(OC)nc21 | 10µM* | -5% | 14% | 12%
C[N+]1(C)CCO[C@](O)(c2ccccc2)C1 | ? | 15%[11.5 µM] | -4%[11.4 µM] | 1%[11.4 µM]
SMILES | CRE-bla Fsk | ERK AVP block | HEK293 cAMP cs | TSHR agonist
COc1ccc2c(C)cc(SCC#N)nc2c1 | 14% | -27% | 32µM* | ?
COC(=O)c1ccc(Cn2cnc3c(cnn3-c3ccc(C)c(C)c3)c2=O)o1 | ? | ? | 3.2µM* | ?
COc1cccc(-c2cc(C(=O)N3CCCCCC3)no2)c1 | 3% | 5% | 17% | .
OC[C@H](S)CS | -1%[7.6 µM] | 2%[11.5 µM] | 5%[11.4 µM] | -2%[11.4 µM]
CN(C)CCNC(=O)c1ccc(-n2c(=O)c(=O)[nH]c3ccccc32)cc1 | . | . | -1% | -4%
Cc1ccccc1-n1nc2c(c1NC(=O)c1cc3ccccc3oc1=O)CS(=O)(=O)C2 | 1.6µM* | -23% | -12% | -3%
O=C(Nc1nc2ccccc2s1)C1CCCN1S(=O)(=O)c1ccc(Cl)cc1 (centres undefined) | ? | 20µM* | 6% | .
CO/N=C1\CN(c2nc3c(cc2F)c(=O)c(C(=O)O)cn3C2CC2)CC1CN (centres undefined) | . | 10% | . | .
c1ccc(C2=NN[C@@H]3c4ccccc4-c4ccccc4N3C2)cc1 | 9%[7.6 µM] | ? | 5%[11.4 µM] | -1%[11.4 µM]
COc1ccc(C(=O)N2CCC3(CC2)CN(c2ccncc2)C3)cc1 | 5% | 5% | 12% | 3%
COc1ccccc1OCc1nc(C#N)c(N2CC(C)CC(C)C2)o1 (centres undefined) | ? | -13% | 13µM* | ?
COCCN(C(=O)CCCC(=O)Nc1ccccn1)C(C(=O)NC1CCCCC1)c1ccc(C)cc1 (centres undefined) | -20% | 11% | 7.9µM* | ?
Cc1ccc2cc3c(NC(=O)C(C)C)nn(C)c3nc2c1 | 16µM* | 15% | 7% | 2%
Nc1nccc(Nc2ccc(S(N)(=O)=O)cc2)n1 | -14%[7.6 µM] | 10%[11.5 µM] | 13%[11.4 µM] | -4%[11.4 µM]
Cc1ccc(S(=O)(=O)N(C)Cc2ccc(-c3nnco3)cc2)cc1 | -4% | 12% | 25µM* | ?
CN1CCN(CCc2ccc(Cl)c(Cl)c2)CC1 | -21% | 15% | 13% | 9%
CC(C)Nc1nc(-c2ccccc2)nc(-n2ccnc2)n1 | 23% | -7% | ? | ?
O=C(c1ccc(CSCc2ccccc2F)o1)N1CCN(c2ccc(N3CCOCC3)nn2)CC1 | ? | 25µM* | ? | ?
COC(=O)c1ccc(Cn2cnc3c(cnn3-c3ccc(Cl)cc3)c2=O)o1 | 6.3µM* | ? | ? | ?
C=C[C@H]1CN2CC[C@@H]1C[C@@H]2[C@@H](O)c1ccnc2ccc(OC)cc12 | -8% | 15% | . | .
COc1ccc(N2CCN(C(=O)CSc3ccccc3)CC2)cc1 | ? | -9% | -1%[11.4 µM] | -6%[11.4 µM]
NS(=O)(=O)c1cc2c(cc1Cl)=NC(CCC(=O)O)=NS=2(=O)O | -7%[7.6 µM] | -3%[11.5 µM] | -4%[11.4 µM] | 1%[11.4 µM]
Cc1cc(N2CCCCCC2)nc(-c2ccccc2O)n1 | 15% | 117% | ? | ?
COc1cccc(-n2nnc3c(=O)n(CC(=O)NC4CCCC4)cnc32)c1 | 32% | 0% | -5% | 1%
C[N@+]1(CCC(=O)c2ccccc2)CC[C@H]2CC[C@H](C2)C1 | -5%[7.6 µM] | -9%[11.5 µM] | 3%[11.4 µM] | -2%[11.4 µM]
SMILES | CRE-bla Fsk | ERK AVP block | HEK293 cAMP cs | TSHR agonist
CN(C)Cc1ccccc1-c1nc(NC2CCNCC2)c2ccccc2n1 | -4% | 0% | -9% | 3%
COCCn1nnnc1C(c1ccc(C)cc1)N1CCN(Cc2ccc3c(c2)OCO3)CC1 (centres undefined) | 0% | -2% | 24% | 8%
CC1Cn2c(nnc2-c2ccc(F)cc2)S1 (centres undefined) | -6% | . | 4µM* | ?
CCN(Cc1ccccc1)C(c1ccccn1)c1nnnn1C(C)(C)CC (centres undefined) | ? | 26% | 5µM* | ?
O=c1c(-c2cc(F)cc(F)c2)nc2cnc(N3CCNCC3)nc2n1CCc1ccccc1 | ? | -4% | ? | ?
O=S(=O)(c1cccc(C(F)(F)F)c1)N1c2ccccc2-n2cccc2[C@H]1c1cccnc1 | 2%[7.6 µM] | ? | ? | ?
O=C(Oc1ccccc1)N1CCC2(CC1)CCN(c1ccncc1)CC2 | 18% | ? | 7.9µM* | ?
Cc1nc2ncnn2c(C)c1Cc1ccc(Cl)cc1F | 24% | -5% | 27% | 25µM*
